Laboratory results taken from PubChem BioAssay (NCI).
This is part of a sample that, as a whole, favours compounds with a hit. Of some 83,000 tested, about 20% had one in any assay.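 Plates (96-well) were seeded with cells, treated with compound at one concentration, and incubated for 48 hours before percent growth was determined.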 Values without a mark were called inactive. Activity calls are given as the source filed them. How the source made its calls: active means growth percent below 10; inactive means the rest.

Assays:
Test in all cases: NCI-60 one-dose screen, 48 h (100 = growth as untreated, 0 = no growth, -100 = all killed)
Details in all cases: 10 µM unless noted
SK-MEL-2 melanoma = system: SK-MEL-2 melanoma
EKVX NSCLC = system: EKVX NSCLC
SN12C renal = system: SN12C renal
UO-31 renal = system: UO-31 renal
TK-10 renal = system: TK-10 renal
ACHN renal = system: ACHN renal
CAKI-1 renal = system: CAKI-1 renal
A498 renal = system: A498 renal
CCRF-CEM leukemia = system: CCRF-CEM leukemia
MOLT-4 leukemia = system: MOLT-4 leukemia

SMILES | growth (SK-MEL-2 melanoma) | growth (EKVX NSCLC) | growth (SN12C renal) | growth (UO-31 renal) | growth (TK-10 renal) | growth (ACHN renal) | growth (CAKI-1 renal) | growth (A498 renal) | growth (CCRF-CEM leukemia) | growth (MOLT-4 leukemia)
COc1ccc2[nH]c(O)c(N=Nc3nc(-c4ccc(Cl)cc4)cs3)c2c1 | 14% | -3.25% (active) | -69.2% (active) | -61.4% (active) | 7.57% (active) | -79.1% (active) | -37.6% (active) | -89.7% (active) | 15.7% | -16.5% (active)
CCCCC[C@@H]1C/C=C(\C)[C@@H](O)C(C)(C)C(=O)[C@@H](C)/C=C(\C)[C@@H]2C[C@H](O)C[C@](O)(CC(=O)O1)O2 | 9.84% (active) | 21.4% | 76.8% | 20.4% | 55.1% | 19.7% | 47.1% | 30% | 28.9% | 18.2%
CC[C@]12C=CCN3CC[C@]4(C(=C(C(=O)OC)C1)Nc1cc(OC)c([C@@H]5[C@H]6O[C@H]6[C@@]6(CC)CC(C(=O)OC)=C7Nc8cc(O)ccc8[C@@]78CCN5[C@@H]68)cc14)[C@@H]32 | -67.3% (active) | 6.25% (active) | -30.1% (active) | -4.18% (active) | 25.6% | 1.9% (active) | 11.7% | 59% | -5.67% (active) | -11.5% (active)
N#Cc1cc(-c2ccnc(Nc3ccc(N4CCN(C5COC5)CC4)cc3)n2)ccc1N1CCCC1 | 84.5% | 90.9% | 52.1% | 30.5% | 66.9% | 50.3% | 18.1% | 71.2% | 43.4% | 40.4%
CCCCN1C(=O)/C(=C\C(=O)c2cc3ccccc3oc2=O)c2ccccc21 | 79.8% | 84.5% | 56.2% | 32.1% | 57.7% | 0.901% (active) | 70.8% | 161% | 25.5% | 3.77% (active)
CN(C)c1nc(NCCNS(=O)(=O)c2ccc(C(=O)/C=C/c3ccc(C(F)(F)F)cc3)cc2)nc(N2CCOCC2)n1 | 74.8% | 37.1% | 39.9% | -61.9% (active) | 70.4% | -33.2% (active) | -32.7% (active) | 72.5% | -29% (active) | -19.1% (active)
COc1cc(CNC(=O)C[C@H](C)CCC=C(C)C)ccc1OCc1cn(-c2ccccc2F)nn1 | 78.6% | 78.3% | 76.1% | 71.9% | 95.8% | 65.3% | 55.1% | 103% | 97.3% | 74.8%
Cc1ccc(N=Nc2c(N)nn3c(-c4cc5cc(Br)ccc5oc4=O)ccnc23)cc1 | 108% | 72.2% | 35.6% | 79.8% | 81.9% | 54.4% | 80.8% | 51.9% | 99.8% | 98.6%
O=C(Nc1ccc(-c2ccc3c(c2)NC(=O)/C3=C\c2ccc[nH]2)cc1)Nc1ccc(Cl)c(C(F)(F)F)c1 | 34.2% | 25.3% | 19.4% | 36.1% | 42.1% | 37.3% | 39.3% | 39.2% | 27.4% | 9.33% (active)
COc1ccc2[nH]c(O)c(N=Nc3nc(-c4ccccc4)cs3)c2c1 | 83.7% | 14.4% | 2.85% (active) | 4.1% (active) | 25.5% | -16.5% (active) | 14% | -34.8% (active) | 44% | 42.5%
O=C1c2cccc3c(N4CCN(Cc5ccccc5)CC4)ccc(c23)C(=O)N1c1cccc(-c2nn(-c3ccccc3)cc2-c2nc3ccccc3s2)c1 | 111% | 98.6% | 101% | 68.8% | 120% | 93.1% | 86.1% | 125% | 105% | 113%
O=C(NN1C(=O)/C(=C/C=C/c2ccc([N+](=O)[O-])o2)SC1=S)c1ccncc1 | -79.3% (active) | -92% (active) | -99.9% (active) | -97.2% (active) | -91% (active) | -100% (active) | -100% (active) | 18.9% | -43.9% (active) | -38.8% (active)
O=C(Nc1ccc(S(=O)(=O)N2CCCCC2)cc1)C(Cl)Cl | 104% | 95.4% | 112% | 97% | 103% | 109% | 97.9% | 111% | 127% | 117%
C=CCSc1nnc(-c2ccc(-c3nc4ccccc4[nH]3)cc2)o1 | 95% | 71.5% | 83.8% | 56.1% | 87.7% | 78.1% | 63.9% | 113% | 32.6% | 38.1%
CCC(=O)c1c2c(c3ccc4c5ccccc5ccc4n13)C(=O)c1ccccc1C2=O | 89.2% | 71.2% | 85.6% | 59.8% | 122% | 83.3% | 84% | 215% | 100% | 89.6%
C[C@@H](Nc1c(C#N)cnc2ccc(-c3cnc4[nH]ncc4c3)cc12)c1ccccc1 | -24.8% (active) | -31.9% (active) | 11.3% | 8.19% (active) | -6.48% (active) | 4.37% (active) | 4.1% (active) | -40.2% (active) | 0.263% (active) | -34.5% (active)
O=C(c1ccc(O)cc1)C1[C@H](c2ccc(Cl)cc2)[C@@H](c2ccccc2)NC12C(=O)Nc1ccccc12 (stereo not given in full) | -72.3% (active) | 8.32% (active) | -83.8% (active) | 3.54% (active) | 11.8% | 3.11% (active) | 3.82% (active) | -2.62% (active) | -7.04% (active) | -34.3% (active)
COc1ccc2c(c1)N=c1c-2cc2c(O)[nH]c(=S)n2c1=O | 41.9% | 48.7% | 35.6% | 47.8% | 73.5% | 44.9% | 29.7% | 105% | 11.1% | 35.1%
COc1cc(/C=N/NC(=O)c2ccc(OCc3nc4ccc(Cl)cc4[nH]3)cc2)cc(OC)c1OC | 74.5% | 33.3% | 48.7% | 45.5% | 74.9% | 39.1% | 40.5% | 121% | 3.83% (active) | 12.1%
CCCn1c(NC(=O)c2cccc(C(N)=O)c2)nc2ccc(CN3CCCCC3)cc21 | 105% | 103% | 88% | 65.3% | 99.3% | 60.3% | 50.2% | 159% | 96.4% | 98.9%
COc1cc(-c2ccc3ncnc(N4CCc5ccc(Cl)cc54)c3c2)cnc1Cl | 54.2% | 2.35% (active) | 26.9% | 5.14% (active) | 29.5% | 14.1% | 12.9% | -4.48% (active) | 12.2% | 6.74% (active)
CCCCCCCOc1ccc(S(=O)(=O)Nc2ccc(C)c(F)c2C(=O)O)cc1 | 102% | 95.4% | 94.9% | 75% | 96.2% | 101% | 93% | 102% | 81.6% | 98.3%
Cc1cc(C)c2[nH]c(=O)c(C(c3nnnn3Cc3ccc4c(c3)OCO4)N3CCN(C)CC3)cc2c1 (stereo not given) | 105% | 106% | 108% | 103% | 115% | 106% | 97.7% | 102% | 119% | 82.3%
C=CCSc1nnc(-c2ccc(-c3nc4ccc(Cl)cc4[nH]3)cc2)o1 | 38.7% | 60.8% | 63.1% | 78.4% | 90.3% | 78.8% | 49.2% | 106% | 37.1% | 48.9%
